Compound: CN[C@@H]1C[C@H]2O[C@@](C)([C@@H]1OC)n1c3ccccc3c3c4c(c5c6ccccc6n2c5c31)C(=O)NC4 [staurosporine]
Assay: log2 fold change of tryptic peptide abundance, ligand vs vehicle (limited proteolysis) (log2 ratio); higher = more trypsin-susceptible (destabilized)
Settings: ligand concentration: 20 uM; sample: K562 cleared lysate; digestion: 4 min, 22 C (HT-PELSA RT4min, Orbitrap Astral)

Sequence of UniProt Q9NYV4 (Q9NYV4 whole entry, looked up): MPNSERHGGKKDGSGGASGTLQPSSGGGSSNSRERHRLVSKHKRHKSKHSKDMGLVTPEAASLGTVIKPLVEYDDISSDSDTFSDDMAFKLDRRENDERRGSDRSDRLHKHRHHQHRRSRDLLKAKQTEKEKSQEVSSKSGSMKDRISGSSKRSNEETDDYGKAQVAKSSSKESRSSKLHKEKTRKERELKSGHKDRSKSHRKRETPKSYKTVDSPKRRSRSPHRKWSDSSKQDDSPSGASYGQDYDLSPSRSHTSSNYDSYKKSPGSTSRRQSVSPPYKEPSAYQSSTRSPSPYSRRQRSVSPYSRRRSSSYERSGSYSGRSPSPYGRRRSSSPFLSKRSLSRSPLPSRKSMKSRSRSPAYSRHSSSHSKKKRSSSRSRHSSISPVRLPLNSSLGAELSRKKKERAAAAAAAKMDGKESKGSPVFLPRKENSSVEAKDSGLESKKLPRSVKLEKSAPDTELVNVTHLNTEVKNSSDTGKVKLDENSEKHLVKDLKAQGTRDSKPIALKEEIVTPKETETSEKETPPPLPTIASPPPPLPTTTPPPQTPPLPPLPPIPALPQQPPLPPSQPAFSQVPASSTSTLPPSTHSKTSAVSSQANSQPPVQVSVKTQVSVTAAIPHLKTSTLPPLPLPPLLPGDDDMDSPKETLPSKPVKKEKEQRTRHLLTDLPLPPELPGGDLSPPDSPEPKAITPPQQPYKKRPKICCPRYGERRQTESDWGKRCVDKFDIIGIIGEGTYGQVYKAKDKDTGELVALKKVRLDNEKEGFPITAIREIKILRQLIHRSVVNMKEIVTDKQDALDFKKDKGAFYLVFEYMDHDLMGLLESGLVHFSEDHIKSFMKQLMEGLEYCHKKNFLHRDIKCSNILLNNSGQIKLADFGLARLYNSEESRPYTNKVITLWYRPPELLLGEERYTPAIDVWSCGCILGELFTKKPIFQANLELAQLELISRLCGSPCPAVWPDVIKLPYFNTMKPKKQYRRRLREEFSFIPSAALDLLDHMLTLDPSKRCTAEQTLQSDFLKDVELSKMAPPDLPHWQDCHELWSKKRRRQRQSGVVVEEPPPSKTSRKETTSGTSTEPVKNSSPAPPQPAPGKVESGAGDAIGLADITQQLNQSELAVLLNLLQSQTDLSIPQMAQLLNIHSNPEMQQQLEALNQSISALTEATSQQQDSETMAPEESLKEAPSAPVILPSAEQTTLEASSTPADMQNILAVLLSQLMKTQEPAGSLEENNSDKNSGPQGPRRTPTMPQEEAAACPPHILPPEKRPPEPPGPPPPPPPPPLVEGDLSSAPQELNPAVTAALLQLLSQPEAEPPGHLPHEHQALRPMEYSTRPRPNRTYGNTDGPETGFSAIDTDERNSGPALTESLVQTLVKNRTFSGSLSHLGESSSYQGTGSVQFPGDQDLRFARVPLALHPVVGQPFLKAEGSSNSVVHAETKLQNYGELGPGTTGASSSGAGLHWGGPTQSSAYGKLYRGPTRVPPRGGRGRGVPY
Sequence of UniProt O75494 (O75494 whole entry): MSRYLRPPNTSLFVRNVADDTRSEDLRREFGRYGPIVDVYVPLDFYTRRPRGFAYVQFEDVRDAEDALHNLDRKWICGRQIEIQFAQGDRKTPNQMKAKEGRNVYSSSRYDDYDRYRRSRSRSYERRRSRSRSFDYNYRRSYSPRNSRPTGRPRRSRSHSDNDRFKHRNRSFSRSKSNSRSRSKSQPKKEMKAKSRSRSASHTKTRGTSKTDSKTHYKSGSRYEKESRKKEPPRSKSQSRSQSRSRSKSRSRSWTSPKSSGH
Sequence of UniProt O14920 (O14920 whole entry): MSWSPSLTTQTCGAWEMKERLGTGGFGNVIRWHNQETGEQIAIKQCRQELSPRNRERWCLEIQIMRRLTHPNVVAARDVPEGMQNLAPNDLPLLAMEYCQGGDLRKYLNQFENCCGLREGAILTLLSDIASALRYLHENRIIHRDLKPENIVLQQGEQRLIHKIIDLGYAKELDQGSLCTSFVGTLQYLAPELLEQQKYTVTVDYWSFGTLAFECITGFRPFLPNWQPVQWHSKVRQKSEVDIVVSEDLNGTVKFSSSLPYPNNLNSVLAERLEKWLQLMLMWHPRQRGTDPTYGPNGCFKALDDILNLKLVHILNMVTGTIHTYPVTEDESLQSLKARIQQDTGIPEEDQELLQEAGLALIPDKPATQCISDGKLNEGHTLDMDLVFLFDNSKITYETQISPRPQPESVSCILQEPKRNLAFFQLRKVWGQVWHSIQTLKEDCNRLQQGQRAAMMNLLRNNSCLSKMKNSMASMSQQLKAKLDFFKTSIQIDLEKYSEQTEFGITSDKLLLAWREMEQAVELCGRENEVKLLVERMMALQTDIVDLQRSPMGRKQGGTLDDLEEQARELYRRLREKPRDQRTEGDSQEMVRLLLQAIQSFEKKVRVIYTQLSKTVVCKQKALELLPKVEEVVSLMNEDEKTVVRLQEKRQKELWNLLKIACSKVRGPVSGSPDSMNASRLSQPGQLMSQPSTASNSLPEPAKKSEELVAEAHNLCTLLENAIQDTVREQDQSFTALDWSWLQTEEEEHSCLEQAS
Sequence of UniProt P09211 (P09211 whole entry, looked up): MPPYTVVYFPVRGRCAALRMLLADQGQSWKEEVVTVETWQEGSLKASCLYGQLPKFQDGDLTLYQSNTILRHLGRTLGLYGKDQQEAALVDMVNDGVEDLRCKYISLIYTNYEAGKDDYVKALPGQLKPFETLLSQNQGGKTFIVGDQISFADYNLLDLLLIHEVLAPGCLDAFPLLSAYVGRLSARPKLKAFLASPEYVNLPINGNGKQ
Sequence of UniProt P69891 (P69891 whole entry): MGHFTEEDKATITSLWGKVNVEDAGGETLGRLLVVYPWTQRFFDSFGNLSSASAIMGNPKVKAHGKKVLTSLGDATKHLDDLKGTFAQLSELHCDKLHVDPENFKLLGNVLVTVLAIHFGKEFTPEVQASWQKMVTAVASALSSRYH
Sequence of UniProt O00506 (O00506 whole entry, looked up): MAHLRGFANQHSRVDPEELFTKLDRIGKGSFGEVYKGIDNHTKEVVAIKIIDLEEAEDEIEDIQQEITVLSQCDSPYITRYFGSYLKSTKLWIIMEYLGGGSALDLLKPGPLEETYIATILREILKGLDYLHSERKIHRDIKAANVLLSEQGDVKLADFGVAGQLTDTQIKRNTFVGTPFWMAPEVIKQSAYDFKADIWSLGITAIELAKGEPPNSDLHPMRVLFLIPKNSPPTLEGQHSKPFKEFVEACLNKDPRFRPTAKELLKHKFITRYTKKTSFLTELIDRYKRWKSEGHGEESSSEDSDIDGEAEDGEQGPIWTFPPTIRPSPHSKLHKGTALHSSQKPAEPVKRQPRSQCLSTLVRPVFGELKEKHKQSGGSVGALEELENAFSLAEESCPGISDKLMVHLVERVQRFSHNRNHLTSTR
Sequence of UniProt Q9H2K8 (Q9H2K8 whole entry, looked up): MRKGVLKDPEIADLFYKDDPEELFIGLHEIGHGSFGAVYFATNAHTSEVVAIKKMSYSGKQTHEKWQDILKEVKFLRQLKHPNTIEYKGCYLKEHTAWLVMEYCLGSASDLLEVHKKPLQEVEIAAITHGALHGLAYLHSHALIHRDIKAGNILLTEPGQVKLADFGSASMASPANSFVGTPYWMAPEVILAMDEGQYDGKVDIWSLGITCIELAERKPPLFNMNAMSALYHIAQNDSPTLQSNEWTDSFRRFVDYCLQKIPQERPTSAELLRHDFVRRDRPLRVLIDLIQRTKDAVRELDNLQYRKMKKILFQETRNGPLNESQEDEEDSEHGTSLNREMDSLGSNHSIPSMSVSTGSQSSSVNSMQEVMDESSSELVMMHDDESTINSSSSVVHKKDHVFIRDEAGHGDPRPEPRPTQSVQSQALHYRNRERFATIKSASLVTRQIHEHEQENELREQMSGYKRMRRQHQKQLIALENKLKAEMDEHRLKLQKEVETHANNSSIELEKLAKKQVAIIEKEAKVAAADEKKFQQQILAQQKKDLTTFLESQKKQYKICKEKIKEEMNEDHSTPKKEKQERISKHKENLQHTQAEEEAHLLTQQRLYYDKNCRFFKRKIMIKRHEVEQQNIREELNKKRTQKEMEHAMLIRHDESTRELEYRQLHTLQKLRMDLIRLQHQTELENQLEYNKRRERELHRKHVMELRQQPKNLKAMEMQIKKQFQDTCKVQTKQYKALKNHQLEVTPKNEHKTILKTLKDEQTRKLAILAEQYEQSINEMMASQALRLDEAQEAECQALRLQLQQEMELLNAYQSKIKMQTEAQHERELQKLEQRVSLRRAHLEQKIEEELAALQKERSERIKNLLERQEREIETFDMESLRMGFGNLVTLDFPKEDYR
Sequence of UniProt P09417 (P09417 whole entry): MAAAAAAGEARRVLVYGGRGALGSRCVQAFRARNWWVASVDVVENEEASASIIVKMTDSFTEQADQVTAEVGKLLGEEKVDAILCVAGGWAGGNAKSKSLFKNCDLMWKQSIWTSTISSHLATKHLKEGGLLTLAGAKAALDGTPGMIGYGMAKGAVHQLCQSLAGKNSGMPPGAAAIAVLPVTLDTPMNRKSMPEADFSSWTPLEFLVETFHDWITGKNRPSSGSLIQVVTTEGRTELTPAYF
Sequence of UniProt Q8TBX8 (Q8TBX8 whole entry): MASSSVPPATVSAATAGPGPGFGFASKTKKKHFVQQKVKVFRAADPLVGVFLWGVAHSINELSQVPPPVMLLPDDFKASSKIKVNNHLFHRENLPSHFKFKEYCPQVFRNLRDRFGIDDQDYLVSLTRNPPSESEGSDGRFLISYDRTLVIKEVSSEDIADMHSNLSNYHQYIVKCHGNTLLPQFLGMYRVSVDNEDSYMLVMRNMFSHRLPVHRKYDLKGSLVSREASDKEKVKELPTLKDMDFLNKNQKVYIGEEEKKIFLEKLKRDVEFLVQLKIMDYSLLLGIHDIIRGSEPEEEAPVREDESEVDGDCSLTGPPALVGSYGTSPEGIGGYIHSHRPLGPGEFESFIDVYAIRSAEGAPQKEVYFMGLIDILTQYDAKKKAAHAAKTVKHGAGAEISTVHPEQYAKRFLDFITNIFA

Q: Which log2 fold change does the source give for “QDPR (peptide sequence: EGGLLTLAGAK, peptide start residue: 128) (UniProt P09417)” here?
A: 0.635

Q: “UniProt Q9P289 (peptide sequence: NNPPTLVGDFTK, peptide start residue: 234)” was tested. Which log2 fold change did it give?
A: -1.31

Q: For “HBG1 (peptide sequence: VLTSLGDAIK, peptide start residue: 68) (UniProt P69891)”, which log2 fold change is on record?
A: 0.204

Q: For “MARS (peptide sequence: SCPVVQSSQHLFLDLPK, peptide start residue: 440) (UniProt P56192)”, which log2 fold change is on record?
A: 0.233

Q: “UniProt O75153 (peptide sequence: VVEEPYTVR, peptide start residue: 118)” was tested. Which log2 fold change did it give?
A: 0.461

Q: Which log2 fold change does the source give for “UniProt O14920 (peptide sequence: AAMMNLLR, peptide start residue: 453)” here?
A: 0.5

Q: How did the log2 fold change turn out when “UniProt Q9NYV4 (peptide sequence: EIVTDKQDALDFKK, peptide start residue: 791)” was run?
A: -1.83

Q: “CAMKK1 (peptide sequence: DIKPSNLLLGDDGHVK, peptide start residue: 275) (UniProt Q8N5S9)” was tested. Which log2 fold change did it give?
A: -3.71

Q: For “USP28 (peptide sequence: FVDPSAALDLLK, peptide start residue: 232) (UniProt Q96RU2)”, which log2 fold change is on record?
A: 0.578

Q: Which log2 fold change does the source give for “UniProt P62913 (peptide sequence: KLCLNICVGESGDR, peptide start residue: 19)” here?
A: -0.237

Q: With “PAK2 (peptide sequence: MTDEEIMEK, peptide start residue: 227) (UniProt Q13177)” as the target, how does the log2 fold change read?
A: -2.15

Q: “UniProt O75582 (peptide sequence: VGIENFELLK, peptide start residue: 44)” was tested. Which log2 fold change did it give?
A: -0.481

Q: “OSBPL9 (peptide sequence: VVLPTFILER, peptide start residue: 391) (UniProt Q96SU4)” was tested. Which log2 fold change did it give?
A: 0.326

Q: With “PIK3CB (peptide sequence: VFGEDSVGVIFK, peptide start residue: 794) (UniProt P42338)” as the target, how does the log2 fold change read?
A: -0.385

Q: Which log2 fold change does the source give for “UniProt Q13188 (peptide sequence: AIFMIPTNPPPTFR, peptide start residue: 232)” here?
A: -3.02

Q: For “UniProt O00567 (peptide sequence: LIAHAGSLTNLAK, peptide start residue: 308)”, which log2 fold change is on record?
A: 0.316

Q: For “UniProt Q8TBX8 (peptide sequence: HGAGAEISTVHPEQYAK, peptide start residue: 394)”, which log2 fold change is on record?
A: -1.92

Q: “GSTP1 (peptide sequence: MPPYTVVYFPVRGR, peptide start residue: 1) (UniProt P09211)” was tested. Which log2 fold change did it give?
A: 0.55

Q: “UniProt Q99759 (peptide sequence: SPSAPINWR, peptide start residue: 355)” was tested. Which log2 fold change did it give?
A: -2.28

Q: How did the log2 fold change turn out when “UniProt O00506 (peptide sequence: LADFGVAGQLTDTQIKR, peptide start residue: 160)” was run?
A: -1.08

Q: “UniProt Q9UBS0 (peptide sequence: HPFIVELAYAFQTGGK, peptide start residue: 128)” was tested. Which log2 fold change did it give?
A: -0.89

Q: With “UniProt O75494 (peptide sequence: SFDYNYR, peptide start residue: 133)” as the target, how does the log2 fold change read?
A: 0.608

Q: With “HERC1 (peptide sequence: VMTCVWCNKK, peptide start residue: 3431) (UniProt Q15751)” as the target, how does the log2 fold change read?
A: 0.958

Q: For “UniProt Q9Y2K2 (peptide sequence: IGYYEIDR, peptide start residue: 63)”, which log2 fold change is on record?
A: -3.15

Q: For “UniProt P07437 (peptide sequence: IREEYPDRIMNTFSVVPSPK, peptide start residue: 155)”, which log2 fold change is on record?
A: -2.5

Q: “TAOK3 (peptide sequence: VLIDLIQR, peptide start residue: 285) (UniProt Q9H2K8)” was tested. Which log2 fold change did it give?
A: -1.49
